{"source": "PubChem BioAssay AID1671192", "about": "(National Center for Advancing Translational Sciences (NCATS), 2021)", "target": "Polyunsaturated fatty acid lipoxygenase ALOX15 (Homo sapiens) (UniProt P16050)", "sequence (P16050 whole entry, looked up)": "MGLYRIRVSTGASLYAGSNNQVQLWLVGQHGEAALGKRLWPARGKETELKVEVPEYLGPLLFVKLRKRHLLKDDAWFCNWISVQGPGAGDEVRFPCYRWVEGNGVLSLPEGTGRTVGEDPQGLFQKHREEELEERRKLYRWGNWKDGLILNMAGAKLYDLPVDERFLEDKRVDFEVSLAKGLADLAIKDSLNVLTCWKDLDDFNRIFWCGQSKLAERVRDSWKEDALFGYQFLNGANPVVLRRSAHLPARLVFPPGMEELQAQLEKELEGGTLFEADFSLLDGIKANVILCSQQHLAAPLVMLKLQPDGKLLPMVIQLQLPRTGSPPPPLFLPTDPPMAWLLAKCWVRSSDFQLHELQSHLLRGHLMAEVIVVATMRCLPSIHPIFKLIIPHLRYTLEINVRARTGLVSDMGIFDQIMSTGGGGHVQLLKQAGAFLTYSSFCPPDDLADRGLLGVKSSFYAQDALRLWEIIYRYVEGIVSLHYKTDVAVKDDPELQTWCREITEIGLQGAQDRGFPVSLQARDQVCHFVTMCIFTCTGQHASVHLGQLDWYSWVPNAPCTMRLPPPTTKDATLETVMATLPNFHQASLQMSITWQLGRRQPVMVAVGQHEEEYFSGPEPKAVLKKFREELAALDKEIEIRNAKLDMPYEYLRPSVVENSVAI", "experiment": "Counterscreen qHTS for inhibitors of human arachidonate 12S-lipoxygenase (ALOX12): ALOX15 Assay", "details": "purified ALOX15 enzyme activity; series mostly up to 110 µM", "method_in_brief": "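Purified human ALOX15 (15hLO-1) at 40 nM in 25 mM HEPES, 0.01% Triton X-100, pH 7.5, preincubated with compound 15 min at RT. Then 50 uM arachidonic acid for 30 min; hydroperoxide detected by Fe-xylenol orange as the 573/405 nm absorbance ratio.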", "note": "Results filed as inconclusive are left out. Calls of active or inactive are those of the source. Calls come from the whole dose curve; as a rule, active = well fitted curve in the direction sought with a large enough effect; inconclusive = small, poorly fitted or top-dose-only effect, or another doubt; inactive = no such curve, though single readings can be large or run the other way.", "data": [{"molecule": "C[S+](=O)([O-])N1CCC(c2nnc3n2CCNC3)CC1", "values": [{"measurement": "outcome", "value": "inactive"}]}, {"molecule": "CCc1ccc(S(=O)(=O)c2nnn3c2nc(NCc2ccc(F)cc2)c2ccccc23)cc1", "values": [{"measurement": "outcome", "value": "inactive"}]}, {"molecule": "c1ccc2c(c1)CCN2C1CN(Cc2cccc3ccccc23)C1", "values": [{"measurement": "outcome", "value": "inactive"}]}, {"molecule": "FC(F)(F)c1ccc(N2C3CCC2CN(Cc2cccc(-c4cccs4)c2)C3)cc1", "values": [{"measurement": "outcome", "value": "inactive"}]}, {"molecule": "O=C(Nc1ccccc1)N1CCC(c2nnc3n2CCNC3)CC1", "values": [{"measurement": "outcome", "value": "inactive"}]}, {"molecule": "CN(C)CCCC(=O)N1Cc2ccccc2CC2(CCCCN2Cc2ccccc2)C1", "note": "(stereo unspecified)", "values": [{"measurement": "outcome", "value": "inactive"}]}, {"molecule": "CCN1CCCC12Cc1ccccc1CN([S+](C)(=O)[O-])C2", "note": "(stereo unspecified)", "values": [{"measurement": "outcome", "value": "inactive"}]}, {"molecule": "CCCC(=O)N1Cc2ccccc2CC2(CCN(Cc3ccc(O)cc3)C2)C1", "note": "(stereo unspecified)", "values": [{"measurement": "outcome", "value": "inactive"}]}, {"molecule": "COc1ccc(-c2nc(C3CC3)nc3c2CN(C(=O)c2ccccc2)CC3)cc1", "values": [{"measurement": "outcome", "value": "inactive"}]}, {"molecule": "CC(=O)NCCC(=O)N1Cc2ccccc2CC2(CCN(CC3CCNC3)CC2)C1", "note": "(stereo unspecified)", "values": [{"measurement": "outcome", "value": "inactive"}]}, {"molecule": "c1ccc2c(CN3CC(Oc4ccc5c(c4)OCO5)C3)cccc2c1", "values": [{"measurement": "outcome", "value": "inactive"}]}, {"molecule": "CCC(=O)N1Cc2ccccc2CC2(CCCCN2CC2CCNC2)C1", "note": "(stereo unspecified)", "values": [{"measurement": "outcome", "value": "inactive"}]}, {"molecule": "O=C(c1ccc(Cl)cc1)N1CC2(CCCN(Cc3ccc(Cl)cc3)C2)Cc2ccccc21", "note": "(stereo unspecified)", "values": [{"measurement": "outcome", "value": "inactive"}]}, {"molecule": "COc1ccc(CNc2ncnc3c2CN(C2CCCNCC2)C(=O)CN3C)cc1", "note": "(stereo unspecified)", "values": [{"measurement": "outcome", "value": "inactive"}]}, {"molecule": "Cc1ccc(C(=O)N2CCCC3(CC(c4cccnc4)=NO3)C2)cc1", "note": "(stereo unspecified)", "values": [{"measurement": "outcome", "value": "inactive"}]}, {"molecule": "CNCc1ccc(F)cc1", "values": [{"measurement": "outcome", "value": "inactive"}]}, {"molecule": "CN1CC(=O)N(C2CCCNCC2)Cc2c1ncnc2N1CCC(N2CCCCC2)CC1", "note": "(stereo unspecified)", "values": [{"measurement": "outcome", "value": "inactive"}]}, {"molecule": "CCOc1ccccc1CN1CCCCC12Cc1ccccc1CNC2=O", "note": "(stereo unspecified)", "values": [{"measurement": "outcome", "value": "inactive"}]}, {"molecule": "CCC(=O)N1Cc2ccccc2CC2(CCN(CC3CCNCC3)CC2)C1", "values": [{"measurement": "outcome", "value": "inactive"}]}, {"molecule": "CC(=O)N1CCCN(c2ncnc3c2CN(C2CCNCC2)C(=O)CN3C)CC1", "values": [{"measurement": "outcome", "value": "inactive"}]}, {"molecule": "COCCCNC(=O)c1cc(C2CC2)nc2c1c(C1CCCN1)nn2-c1ccccc1", "note": "(stereo unspecified)", "values": [{"measurement": "outcome", "value": "inactive"}]}, {"molecule": "O=c1[nH]c(C2CCCN(Cc3ccc(-c4cc(F)cc(F)c4)cc3)C2)nc2ccc(F)cc12", "note": "(stereo unspecified)", "values": [{"measurement": "outcome", "value": "inactive"}]}, {"molecule": "Cc1ccc(CN2CCC3(Cc4ccccc4CNC3=O)C2)cc1", "note": "(stereo unspecified)", "values": [{"measurement": "outcome", "value": "inactive"}]}, {"molecule": "COc1ccc(-c2nc(C3CC3)nc3c2CN(C(=O)c2ccccc2F)CC3)cc1", "values": [{"measurement": "outcome", "value": "inactive"}]}, {"molecule": "COc1ccc(CN2CC3(C2)C(=O)Nc2ccccc23)cc1", "values": [{"measurement": "outcome", "value": "inactive"}]}, {"molecule": "CNC(c1ccccc1)c1ccccc1", "values": [{"measurement": "outcome", "value": "inactive"}]}, {"molecule": "O=C(c1ccc(C(F)(F)F)cc1)N1CC(Oc2ccc3c(c2)OCO3)C1", "values": [{"measurement": "outcome", "value": "inactive"}]}, {"molecule": "CC(=O)N1CCCC2(CC(c3ccccn3)=NO2)C1", "note": "(stereo unspecified)", "values": [{"measurement": "outcome", "value": "inactive"}]}, {"molecule": "O=C1Nc2ccccc2C12CCN(S(=O)(=O)c1ccccc1)C2", "note": "(stereo unspecified)", "values": [{"measurement": "outcome", "value": "inactive"}]}, {"molecule": "Cc1cc(C(=O)NC2CC2)c2c(C3CCNCC3)noc2n1", "values": [{"measurement": "outcome", "value": "inactive"}]}, {"molecule": "CCCN1CCC2(Cc3ccccc3CN(C(=O)CCCC(=O)O)C2)C1", "note": "(stereo unspecified)", "values": [{"measurement": "outcome", "value": "inactive"}]}, {"molecule": "NCCCC(=O)N1CCC2(CC1)CC(NC(=O)CN)c1ccccc12", "note": "(stereo unspecified)", "values": [{"measurement": "outcome", "value": "inactive"}]}, {"molecule": "COCCNc1ncnc2c1CN(C1CCCNCC1)C(=O)CN2C", "note": "(stereo unspecified)", "values": [{"measurement": "outcome", "value": "inactive"}]}, {"molecule": "COc1ccc(CC(=O)N2Cc3ccccc3CC3(CCN(CC4CCNC4)C3)C2)cc1", "note": "(stereo unspecified)", "values": [{"measurement": "outcome", "value": "inactive"}]}, {"molecule": "COCCNC(=O)c1cc(C)nc2onc(C3CCCNC3)c12", "note": "(stereo unspecified)", "values": [{"measurement": "outcome", "value": "inactive"}]}, {"molecule": "CC(=O)NCCCC(=O)N1CCOC2(CCN(C(=O)CCCN)CC2)C1", "values": [{"measurement": "outcome", "value": "inactive"}]}, {"molecule": "O=C(N1CCCC1)N1CCn2c(nnc2-c2cncc(Br)c2)C1", "values": [{"measurement": "outcome", "value": "inactive"}]}, {"molecule": "O=C1NCc2ccccc2CC12CCN(Cc1ccc(-c3ccccc3)cc1)CC2", "values": [{"measurement": "outcome", "value": "inactive"}]}, {"molecule": "O=C(N1CCCC1)N1CCN(c2ccc(Cl)nn2)C(=O)C1", "values": [{"measurement": "outcome", "value": "inactive"}]}, {"molecule": "COc1ccc(CN2CCC3(C2)C(=O)Nc2ccccc23)cc1", "note": "(stereo unspecified)", "values": [{"measurement": "outcome", "value": "inactive"}]}, {"molecule": "O=C(c1cc(C2CC2)nc2onc(C3CCCNC3)c12)N1CCC(F)CC1", "note": "(stereo unspecified)", "values": [{"measurement": "outcome", "value": "inactive"}]}, {"molecule": "O=C(C1CCCC1)N1Cc2ccccc2CC2(CCCN(CC3CCNC3)C2)C1", "note": "(stereo unspecified)", "values": [{"measurement": "outcome", "value": "inactive"}]}, {"molecule": "Cc1cc(C(=O)NCc2ccc(F)cc2)c2c(C3CCNC3)noc2n1", "note": "(stereo unspecified)", "values": [{"measurement": "outcome", "value": "inactive"}]}, {"molecule": "FC(F)(F)c1cccc(C2=NOC3(CCN(Cc4ccccc4)C3)C2)c1", "note": "(stereo unspecified)", "values": [{"measurement": "outcome", "value": "inactive"}]}, {"molecule": "Cc1ccc2nc(C3CCCN(Cc4ccccc4)C3)[nH]c(=O)c2c1", "note": "(stereo unspecified)", "values": [{"measurement": "outcome", "value": "inactive"}]}, {"molecule": "CCCCCNc1ncnc2c1CN(C1CCNCC1)C(=O)CN2C", "values": [{"measurement": "outcome", "value": "inactive"}]}, {"molecule": "CCOCCCNc1ncnc2c1CN(C1CCCNC1)C(=O)CN2C", "note": "(stereo unspecified)", "values": [{"measurement": "outcome", "value": "inactive"}]}, {"molecule": "CN1CCC(C(=O)N2Cc3ccccc3OC3(CCN(C(=O)N(C)C)CC3)C2)CC1", "values": [{"measurement": "outcome", "value": "inactive"}]}, {"molecule": "CCC(CO)Nc1ncnc2c1CN(C1CCCNC1)C(=O)CN2C", "note": "(stereo unspecified)", "values": [{"measurement": "outcome", "value": "inactive"}]}, {"molecule": "CC(C)[S+](=O)([O-])N1CCN(c2ccc(C=O)cc2)C(=O)C1", "values": [{"measurement": "outcome", "value": "inactive"}]}, {"molecule": "CNCc1ccccc1C(F)(F)F", "values": [{"measurement": "outcome", "value": "inactive"}]}, {"molecule": "O=C(N1CCOCC1)N1CCC(c2nnc3n2CCNC3)CC1", "values": [{"measurement": "outcome", "value": "inactive"}]}, {"molecule": "CN1CC(=O)N(c2cccc(F)c2)Cc2c1ncnc2N1CCC(F)CC1", "values": [{"measurement": "outcome", "value": "inactive"}]}, {"molecule": "O=S1(=O)CCCN1C1CCN(Cc2cccc3ccccc23)CC1", "values": [{"measurement": "outcome", "value": "inactive"}]}, {"molecule": "O=C(NC1CC1)c1cc(C2CC2)nc2onc(C3CCNC3)c12", "note": "(stereo unspecified)", "values": [{"measurement": "outcome", "value": "inactive"}]}, {"molecule": "O=C1NCc2ccccc2CC12CCN(Cc1cnc3ccccc3c1)CC2", "values": [{"measurement": "outcome", "value": "inactive"}]}, {"molecule": "O=Cc1ccccc1-c1ccc(OC(F)(F)F)cc1", "values": [{"measurement": "outcome", "value": "inactive"}]}, {"molecule": "N#Cc1ccc(CN2CC(Oc3ccc(F)cc3F)C2)cc1", "values": [{"measurement": "outcome", "value": "inactive"}]}, {"molecule": "Cn1nc(C2CCCN2)c2c(C(=O)NCc3ccncc3)cc(C3CC3)nc21", "note": "(stereo unspecified)", "values": [{"measurement": "outcome", "value": "inactive"}]}, {"molecule": "CCC(=O)N1Cc2ccccc2CC2(CCN(Cc3ccncc3)CC2)C1", "values": [{"measurement": "outcome", "value": "inactive"}]}, {"molecule": "O=[S+]([O-])(c1ccccc1)N1CC(Oc2ccc(F)c(F)c2)C1", "values": [{"measurement": "outcome", "value": "inactive"}]}, {"molecule": "CCN1CCCCC12Cc1ccccc1CN(C(=O)C1CCN(C)CC1)C2", "note": "(stereo unspecified)", "values": [{"measurement": "outcome", "value": "inactive"}]}, {"molecule": "CCNc1ncnc2c1CN(C1CCNC1)C(=O)CN2C", "note": "(stereo unspecified)", "values": [{"measurement": "outcome", "value": "inactive"}]}, {"molecule": "C[S+](=O)([O-])N1CCCC(c2nnc3n2CCNC3)C1", "note": "(stereo unspecified)", "values": [{"measurement": "outcome", "value": "inactive"}]}, {"molecule": "O=C(c1ccc(Cl)cc1)N1CC2(CCN(Cc3ccc(Cl)cc3)C2)Cc2ccccc21", "note": "(stereo unspecified)", "values": [{"measurement": "outcome", "value": "inactive"}]}, {"molecule": "O=C(O)CCCC(=O)N1Cc2ccccc2CC2(CCCN2Cc2ccccc2)C1", "note": "(stereo unspecified)", "values": [{"measurement": "outcome", "value": "inactive"}]}, {"molecule": "CC(C)CN1CCC(c2nc3ccc(F)cc3c(=O)[nH]2)CC1", "values": [{"measurement": "outcome", "value": "inactive"}]}, {"molecule": "COc1ccccc1CNc1ncnc2c1CN(C1CCCNCC1)C(=O)CN2C", "note": "(stereo unspecified)", "values": [{"measurement": "outcome", "value": "inactive"}]}, {"molecule": "CC(C)c1nc2c(c(-c3ccc(Cl)cc3)n1)CCN(Cc1cccc3ccccc13)CC2", "values": [{"measurement": "outcome", "value": "inactive"}]}, {"molecule": "Cc1ccc(-c2cccc(CN)c2)cc1Cl", "values": [{"measurement": "outcome", "value": "inactive"}]}, {"molecule": "CC(=O)NC1CC2(CCN(C(=O)Cc3c(C)noc3C)CC2)Oc2ccccc21", "note": "(stereo unspecified)", "values": [{"measurement": "outcome", "value": "inactive"}]}, {"molecule": "CN1CC(=O)N(c2ccc(Cl)cc2)Cc2c(NC3CCNCC3)ncnc21", "values": [{"measurement": "outcome", "value": "inactive"}]}, {"molecule": "O=C(NCC(F)(F)F)c1cc(C2CC2)nc2c1c(C1CCCN1)nn2-c1ccccc1", "note": "(stereo unspecified)", "values": [{"measurement": "outcome", "value": "inactive"}]}, {"molecule": "CN1CC(=O)N(C2CCNCC2)Cc2c1ncnc2N1CCC(O)CC1", "values": [{"measurement": "outcome", "value": "inactive"}]}, {"molecule": "CN1CC(=O)N(C2CCCNCC2)Cc2c1ncnc2N1CCCCC1", "note": "(stereo unspecified)", "values": [{"measurement": "outcome", "value": "inactive"}]}, {"molecule": "CC1CCCN(c2ncnc3c2CN(C2CCNCC2)C(=O)CN3C)C1", "note": "(stereo unspecified)", "values": [{"measurement": "outcome", "value": "inactive"}]}]}
